# Where “and” joins values, the source holds several entries; their conditions need not be identical. Equal entries are not always repeated. Some compounds were tested as several samples or in several runs, with calls that do not always agree. Calls of active or inactive are those of the source.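 Rule for the calls, unless noted: active = compounds whose cell count with miR-34 switched on is under 0.7 times the count with it off; inactive = the rest.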
# What was measured:
# [1] = sensitizers of A549 cells to miR-34 induction, primary screen, imaging, A549 dox-inducible miR-34, nuclei and caspase counts (AID 1347080); conditions: A549 miR-34 inducible, Hoechst nuclei count, 48 h; note: test concentration not given here
# [2] = survival rescue of mitochondrial mutant cells in low glucose, primary screen, MELAS cybrids, Rieske KO mouse fibroblasts, CellTiter-Glo (AID 1508586;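 active = mean z-score across replicates of 1.96 or higher in either the MELAS or the Rieske mutant cell line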;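 note: test concentration not given here; z relative to plate mean and SD of compound and empty wells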)
# [3] = viability rescue of complex I mutant cybrids, primary screen, cell-based, galactose medium, ATP luminescence (AID 1645843;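 active = z-score of at least 1.8 in each of two replicates, scored against plate mean and spread of sample wells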;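 note: positive z means more ATP and so rescue of galactose-driven cybrid death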); conditions: complex I mutant cybrid cells, 72 h, stronger effect = higher value
# [4] = stronger effect = lower value, cell number ratio, induced over uninduced
# [5] = measured here: relative caspase fold change +Dox/-Dox
# [6] = measured here: total cells with miR-34 induction, stronger effect = lower value
# [7] = measured here: total cells without miR-34 induction
# [8] = MELAS cybrid survival, CellTiter-Glo 48 h, stronger effect = higher value
# [9] = Rieske KO mouse fibroblast survival, CellTiter-Glo 72 h
Structure (SMILES),"fold change [1, 4]","fold change [1, 5]","cell count [1, 6]","cell count [1, 7]","z-score [2, 8]","z-score [2, 9]",z-score [3]
CC(=O)NCCc1ccc(S(N)(=O)=O)cc1,0.918 (inactive),0.641,7840,8540,0.668 (inactive),-0.256,-0.065 (inactive)
CCn1cnc(NC(=O)N(C)Cc2cccc3ncccc23)n1,0.944 (inactive),1.82,9300,9840,-0.163 (inactive),-0.316,-0.465 (inactive)
COc1cccc2c(=O)n(Cc3ccc4ncccc4c3)cnc12,0.883 (inactive),1.22,8080,9140,-0.263 (inactive),-0.193,-0.28 (inactive)
Nc1nc(Nc2cccc(Cl)c2)sc1C(=O)c1ccc(F)cc1,0.868 (inactive),0.635,7020,8090,1.64 (inactive),0.109,-2.28 (inactive)
CCCCCC(O)C=CC1C(O)CC(=O)C1CCCCCCC(=O)O (stereo unspecified),0.973 (inactive) and 0.918 (inactive),0.603 and 0.896,9870 and 7520,10100 and 8190,-0.372 (inactive),0.491,0.865 (inactive)
COc1cccc2c(=O)n(C(C)Cn3cccn3)cnc12 (stereo unspecified),0.936 (inactive),1.36,9030,9650,-0.113 (inactive),-1.21,-0.305 (inactive)
O=C(O)c1cccnc1Nc1ccc(Cl)cc1,1.17 (inactive),0.619,5660,4840,-0.775 (inactive),-0.287,0.845 (inactive)
Cc1cc(-c2cnn(CC(=O)Nc3ccnn3Cc3ccccc3)c2)nc(N)n1,0.926 (inactive),0.917,8320,8980,-0.562 (inactive),0.0522,-0.58 (inactive)
O=C(NCCCc1ccccc1)NC1CCCCC1,0.869 (inactive),0.557,8240,9480,-0.491 (inactive),-0.675,0.35 (inactive)
CCn1ncc2[nH]c(-c3cnn(C)c3-c3ccccc3)nc21,0.88 (inactive),1.89,8480,9640,-0.346 (inactive),-0.221,-0.49 (inactive)
CCn1c2ccccc2c2cc(CNC)ccc21,0.848 (inactive),0.773,7330,8640,0.644 (inactive),-0.0619,-0.915 (inactive)
Cc1nonc1CN(C)c1ncnc2nc[nH]c12,0.907 (inactive),0.714,9230,10200,-0.379 (inactive),-0.0852,-0.565 (inactive)
O=S(=O)(O)CCN1CCOCC1,0.906 (inactive),0.601,8760,9670,-0.907 (inactive),-0.75,0.715 (inactive)
NC(=O)NC(CCC(=O)O)C(=O)O (stereo unspecified),0.857 (inactive),0.229,8940,10400,0.385 (inactive),-0.000429,0.4 (inactive)
CCCOc1ccc(CC(=O)O)cc1Cl,0.877 (inactive),0.341,8590,9790,0.699 (inactive),0.326,0.735 (inactive)
CCN(CCc1ccccn1)C(=O)c1cc(-c2cnc(N)nc2)nc2c(C)cccc12,0.904 (inactive),1.79,8640,9560,-0.0572 (inactive),-0.177,0.51 (inactive)
O=C(O)c1cc(Br)ccc1NS(=O)(=O)c1ccc(Cl)cc1,0.854 (inactive),0.75,8540,10000,-0.163 (inactive),-0.343,0.495 (inactive)
O=S(=O)(O)CCCSc1nc2ccccc2s1,0.906 (inactive),0.489,8800,9700,-0.268 (inactive),-0.142,0.7 (inactive)
COc1ccc(-c2oc3ncnc(NCCO)c3c2-c2ccc(OC)cc2)cc1,0.89 (inactive),0.844,5740,6450,1.03,11.9,-1.77 (inactive)

Structure (SMILES),"fold change [1, 4]","fold change [1, 5]","cell count [1, 6]","cell count [1, 7]","z-score [2, 8]","z-score [2, 9]",z-score [3]
OC1(CNc2ncnc3nc[nH]c23)C2CC3CC(C2)CC1C3 (stereo unspecified),0.887 (inactive),0.873,8560,9650,-0.357 (inactive),-0.0569,-0.575 (inactive)
Cn1c(=O)ccc2ccccc21,0.892 (inactive),0.453,8490,9520,-0.16 (inactive),0.0614,0.32 (inactive)
O=C(O)Cc1cc(=O)[nH]c(=O)[nH]1,0.898 (inactive),0.239,8760,9760,0.622 (inactive),-0.242,-0.13 (inactive)
O=C(Nc1n[nH]c(Cc2ccccc2)n1)N1CCN(c2ncncn2)CC1,0.914 (inactive),1.11,9380,10300,0.379,4.03,0.44 (inactive)
CCCCNS(=O)(=O)c1ccccc1,0.925 (inactive),0.335,8780,9480,-0.187 (inactive),0.108,0.175 (inactive)
Cc1nc2ccc(CN(C)c3ccc(C(=O)NC(CCC(=O)O)C(=O)O)s3)cc2c(=O)[nH]1 (stereo unspecified),1.21 (inactive) and 1.1 (inactive),1.12 and 0.742,1780 and 1710,1470 and 1560,-0.603 (inactive),-0.121,-1.03 (inactive)
COc1ncccc1-c1cnn(CC(=O)Nc2cc(-c3ccccn3)nn2C)c1,0.961 (inactive),0.557,9520,9900,-0.417 (inactive),0.201,-0.56 (inactive)
O=C1CN(C(=O)c2ccncc2)CCN1Cc1ccc2c(c1)OCO2,0.914 (inactive),1.59,9040,9890,-0.12 (inactive),-0.568,-0.52 (inactive)
Cc1nc(NC(=O)NCC2COc3ccccc3O2)nn1C(C)C (stereo unspecified),0.958 (inactive),1.49,8560,8940,-0.362 (inactive),0.824,2.15 (active)
O=S(=O)(O)c1cccc2cccc(Nc3ccccc3)c12,0.946 (inactive),0.486,8990,9500,-0.258 (inactive),-0.0194,0.715 (inactive)
O=C(O)c1ccc(-c2cc(Cl)ccc2Cl)o1,0.874 (inactive),0.439,8600,9840,-0.277 (inactive),0.0393,0.44 (inactive)
OCC(O)COc1ccc(Cl)cc1 (stereo unspecified),0.886 (inactive),0.44,8700,9820,0.325 (inactive),0.457,0.62 (inactive)
CSc1ccccc1C(=O)N1CCc2[nH]nc(COc3ccccc3)c2C1,0.941 (inactive),0.435,8390,8920,-0.515 (inactive),0.374,1.12 (inactive)
CCOC(=O)C1=C(C)NC(C)=C(C(=O)OCC)C1c1ccccc1C=CC(=O)OC(C)(C)C,0.635 (active) and 0.971 (inactive),1.57 and 0.602,2050 and 7220,3220 and 7430,-0.107 (inactive),-0.188,-1.44 (inactive)
CC1(C)CC(=O)c2sc(N3CCOCC3)nc2C1,0.909 (inactive),0.788,8160,8970,0.786 (inactive),-0.0343,0.025 (inactive)
c1ccn2cc(CCNc3ncnc4nc[nH]c34)nc2c1,0.837 (inactive),1.9,8280,9890,-0.607 (inactive),-0.578,-0.4 (inactive)
OCCN1CC(O)C(O)C(O)C1CO (stereo unspecified),0.949 (inactive) and 0.938 (inactive),1.7 and 0.717,10100 and 10300,10600 and 11000,-0.386 (inactive),0.318,0.805 (inactive)
O=C1NCC(=O)N2CCCC12 (stereo unspecified),0.892 (inactive),0.892,8240,9240,-0.237 (inactive),-0.595,0.315 (inactive)
Cc1cc2nc3[nH]c(=O)[nH]c(=O)c3nc2cc1C,0.917 (inactive),0.188,7820,8530,1.63 (inactive),0.292,0.825 (inactive)
